# Measured values published in paper PMC5540273 (PLoS ONE, 2017).
# Like-named read-outs stand apart in the source and are kept apart here.
# Key:
# Conditions in all cases: n = 1
# FLT3 = test system: FLT3
# FLT4 = test system: FLT4
# FRK = test system: FRK
# FYN = test system: FYN
# GAK = test system: GAK
# GCN2(Kin.Dom.2,S808G) = test system: T1, GCN2(Kin.Dom.2,S808G)
# T1 construct: gene EIF2AK4
# GRK1 = test system: GRK1
# GRK2 = test system: T2, GRK2
# T2 construct: gene ADRBK1
# GRK3 = test system: T3, GRK3
# T3 construct: gene ADRBK2
# GRK4 = test system: GRK4
# GRK7 = test system: GRK7
# GSK3A = test system: GSK3A
# GSK3B = test system: GSK3B
# HASPIN = test system: T4, HASPIN
# T4 construct: gene GSG2
# HCK = test system: HCK
# HIPK1 = test system: HIPK1
# HIPK2 = test system: HIPK2
# HIPK3 = test system: HIPK3
# HIPK4 = test system: HIPK4
# HPK1 = test system: HPK1
# [1] = concentration: 1 μM, replicates: in singlicate
# 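Further: KINOMEscan kinase panel screen.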
smiles,measurement,setting,value
Cc1csc(-c2nc(Nc3ccncc3)c3ccccc3n2)n1 [GW869640],%Inh,FLT3; [1],39%
same,%Inh,FLT4; [1],6%
same,%Inh,FRK; [1],4%
same,%Inh,FYN; [1],24%
same,%Inh,GAK; [1],21%
same,%Inh,"GCN2(Kin.Dom.2,S808G); [1]",13%
same,%Inh,GRK1; [1],27%
same,%Inh,GRK2; [1],0%
same,%Inh,GRK3; [1],0%
same,%Inh,GRK4; [1],29%
same,%Inh,GRK7; [1],17%
same,%Inh,GSK3A; [1],0%
same,%Inh,GSK3B; [1],46%
same,%Inh,HASPIN; [1],87%
same,%Inh,HCK; [1],23%
same,%Inh,HIPK1; [1],7%
same,%Inh,HIPK2; [1],23%
same,%Inh,HIPK3; [1],36%
same,%Inh,HIPK4; [1],7%
same,%Inh,HPK1; [1],3%
COc1ccc(CNC(=O)NC2CCN(c3ccnc(Nc4cc(OC)c(OC)c(OC)c4)n3)C2)cc1 (centres unmarked) [GSK1379748],%Inh,FLT3; [1],71%
same,%Inh,FLT4; [1],26%
same,%Inh,FRK; [1],5%
same,%Inh,FYN; [1],22%
same,%Inh,GAK; [1],16%
same,%Inh,"GCN2(Kin.Dom.2,S808G); [1]",0%
same,%Inh,GRK1; [1],0%
same,%Inh,GRK2; [1],0%
same,%Inh,GRK3; [1],40%
same,%Inh,GRK4; [1],0%
same,%Inh,GRK7; [1],0%
same,%Inh,GSK3A; [1],7%
same,%Inh,GSK3B; [1],0%
same,%Inh,HASPIN; [1],38%
same,%Inh,HCK; [1],0%
same,%Inh,HIPK1; [1],0%
same,%Inh,HIPK2; [1],8%
same,%Inh,HIPK3; [1],33%
same,%Inh,HIPK4; [1],0%
same,%Inh,HPK1; [1],53%
Cl.NC(=O)c1cccc(Nc2nccc(Nc3ccc(Oc4cccc(Cl)c4)c(Cl)c3)n2)c1 [GW659008],%Inh,FLT3; [1],54%
same,%Inh,FLT4; [1],0%
same,%Inh,FRK; [1],24%
same,%Inh,FYN; [1],59%
same,%Inh,GAK; [1],43%
same,%Inh,"GCN2(Kin.Dom.2,S808G); [1]",11%
same,%Inh,GRK1; [1],0%
same,%Inh,GRK2; [1],0%
same,%Inh,GRK3; [1],18%
same,%Inh,GRK4; [1],15%
same,%Inh,GRK7; [1],0%
same,%Inh,GSK3A; [1],0%
same,%Inh,GSK3B; [1],0%
same,%Inh,HASPIN; [1],0%
same,%Inh,HCK; [1],72%
same,%Inh,HIPK1; [1],0%
same,%Inh,HIPK2; [1],0%
same,%Inh,HIPK3; [1],0%
same,%Inh,HIPK4; [1],0%
same,%Inh,HPK1; [1],37%
Cc1ccc(C(=O)Nc2ccc(Nc3ccnc4cc(-c5ccccn5)ccc34)cc2O)cc1.Cl [GW440146],%Inh,FLT3; [1],0%
same,%Inh,FLT4; [1],0%
same,%Inh,FRK; [1],48%
same,%Inh,FYN; [1],41%
same,%Inh,GAK; [1],7%
same,%Inh,"GCN2(Kin.Dom.2,S808G); [1]",12%
same,%Inh,GRK1; [1],0%
same,%Inh,GRK2; [1],0%
same,%Inh,GRK3; [1],24%
same,%Inh,GRK4; [1],0%
same,%Inh,GRK7; [1],0%
same,%Inh,GSK3A; [1],7%
same,%Inh,GSK3B; [1],4%
same,%Inh,HASPIN; [1],30%
same,%Inh,HCK; [1],72%
same,%Inh,HIPK1; [1],8%
same,%Inh,HIPK2; [1],0%
same,%Inh,HIPK3; [1],4%
same,%Inh,HIPK4; [1],0%
same,%Inh,HPK1; [1],34%
COc1ccc(Nc2nccc(NCCNC(=O)Nc3ccccc3F)n2)cc1 [GSK1379901],%Inh,FLT3; [1],0%
same,%Inh,FLT4; [1],6%
same,%Inh,FRK; [1],13%
same,%Inh,FYN; [1],0%
same,%Inh,GAK; [1],0%
same,%Inh,"GCN2(Kin.Dom.2,S808G); [1]",2%
same,%Inh,GRK1; [1],0%
same,%Inh,GRK2; [1],0%
same,%Inh,GRK3; [1],26%
same,%Inh,GRK4; [1],0%
same,%Inh,GRK7; [1],0%
same,%Inh,GSK3A; [1],30%
same,%Inh,GSK3B; [1],13%
same,%Inh,HASPIN; [1],0%
same,%Inh,HCK; [1],0%
same,%Inh,HIPK1; [1],0%
same,%Inh,HIPK2; [1],0%
same,%Inh,HIPK3; [1],7%
same,%Inh,HIPK4; [1],0%
same,%Inh,HPK1; [1],36%
COc1cc2ncn(-c3cc(OCC4CCCO4)c(C(N)=O)s3)c2cc1OC (centres unmarked) [GSK204607],%Inh,FLT3; [1],0%
same,%Inh,FLT4; [1],36%
same,%Inh,FRK; [1],17%
same,%Inh,FYN; [1],33%
same,%Inh,GAK; [1],53%
same,%Inh,"GCN2(Kin.Dom.2,S808G); [1]",0%
same,%Inh,GRK1; [1],0%
same,%Inh,GRK2; [1],0%
same,%Inh,GRK3; [1],16%
same,%Inh,GRK4; [1],0%
same,%Inh,GRK7; [1],0%
same,%Inh,GSK3A; [1],20%
same,%Inh,GSK3B; [1],0%
same,%Inh,HASPIN; [1],26%
same,%Inh,HCK; [1],0%
same,%Inh,HIPK1; [1],7%
same,%Inh,HIPK2; [1],0%
same,%Inh,HIPK3; [1],17%
same,%Inh,HIPK4; [1],52%
same,%Inh,HPK1; [1],15%
COc1ccccc1-c1ccc2c(NC(=O)C3CC3)n[nH]c2n1 [SB-711239],%Inh,FLT3; [1],5%
same,%Inh,FLT4; [1],0%
same,%Inh,FRK; [1],0%
same,%Inh,FYN; [1],5%
same,%Inh,GAK; [1],14%
same,%Inh,"GCN2(Kin.Dom.2,S808G); [1]",10%
same,%Inh,GRK1; [1],13%
same,%Inh,GRK2; [1],0%
same,%Inh,GRK3; [1],0%
same,%Inh,GRK4; [1],28%
same,%Inh,GRK7; [1],0%
same,%Inh,GSK3A; [1],6%
same,%Inh,GSK3B; 1 µM,0%
same,%Inh,HASPIN; [1],41%
same,%Inh,HCK; [1],0%
same,%Inh,HIPK1; [1],0%
same,%Inh,HIPK2; [1],0%
same,%Inh,HIPK3; [1],1%
same,%Inh,HIPK4; [1],0%
same,%Inh,HPK1; [1],41%
Fc1cc(Cl)ccc1Nc1ccnc2cc(-c3ccc(CN4CCCCC4)o3)ccc12 [GW560116],%Inh,FLT3; [1],0%
same,%Inh,FLT4; [1],0%
same,%Inh,FRK; [1],4%
same,%Inh,FYN; [1],18%
same,%Inh,GAK; [1],35%
same,%Inh,"GCN2(Kin.Dom.2,S808G); [1]",0%
same,%Inh,GRK1; [1],0%
same,%Inh,GRK2; [1],0%
same,%Inh,GRK3; [1],18%
same,%Inh,GRK4; [1],0%
same,%Inh,GRK7; [1],0%
same,%Inh,GSK3A; [1],0%
same,%Inh,GSK3B; [1],0%
same,%Inh,HASPIN; [1],32%
same,%Inh,HCK; [1],0%
same,%Inh,HIPK1; [1],0%
same,%Inh,HIPK2; [1],0%
same,%Inh,HIPK3; [1],1%
same,%Inh,HIPK4; [1],0%
same,%Inh,HPK1; [1],14%
Cc1ccc(NC(=O)Nc2cccc(C(F)(F)F)c2)cc1 [GSK955403],%Inh,FLT3; 1 µM,59%
same,%Inh,FLT4; 1 µM,12%
same,%Inh,FRK; 1 µM,0%
same,%Inh,FYN; 1 µM,0%
same,%Inh,GAK; 1 µM,0%
same,%Inh,"GCN2(Kin.Dom.2,S808G); 1 µM",0%
same,%Inh,GRK1; 1 µM,2%
same,%Inh,GRK2; 1 µM,0%
same,%Inh,GRK3; 1 µM,0%
same,%Inh,GRK4; 1 µM,0%
same,%Inh,GRK7; 1 µM,10%
same,%Inh,GSK3A; 1 µM,0%
same,%Inh,HASPIN; 1 µM,12%
same,%Inh,HCK; 1 µM,0%
same,%Inh,HIPK1; 1 µM,8%
same,%Inh,HIPK2; 1 µM,0%
same,%Inh,HIPK3; 1 µM,0%
same,%Inh,HIPK4; 1 µM,0%
same,%Inh,HPK1; 1 µM,0%
